# Screening results: PubChem, National Center for Advancing Translational Sciences (NCATS)
# The list is not random: actives were taken first. Their share in the collection is about 12%.
# G9a block: G9a (human) methyltransferase inhibition; Q96KQ7; G9a H3K9 monomethylation, AlphaScreen, 2 h; Potency, µM (highest dose often 102 µM), hits mostly inhibitors; actives 8.8% (n = 350,000); AID 504332; further: nearly all actives have a fitted effect of over 75% in size
#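 Methyltransferase reactions run at room temperature for 2 h (20 nM enzyme, 500 nM biotin-H3K9 peptide, 20 uM SAM) after a 15 min compound preincubation; product detected by AlphaScreen beads and anti-H3K9me1 antibody.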
# JMJD2A Tudor: JMJD2A Tudor domain (human) inhibition. O75164. AlphaScreen JMJD2A-Tudor / H3K4me3 peptide binding. Potency, µM (titrated, usually from 114 µM), most hits filed as inhibitors. actives 4.4% (n = 390,000). AID 504339; further: nearly all actives have a fitted effect of over 50% in size
# Sfp inh: Sfp phosphopantetheinyl transferase inhibition; Potency, µM, actives largely listed as inhibitors; actives 3.5% (n = 310,000); Q9F4F7; Biochemical Sfp PPTase activity, qHTS;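 further: the enzyme is Sfp with the accession as filed and its product quenches rhodamine fluorescence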
#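 With Hepes-Na pH 7.6 buffer containing 10 mM MgCl2, Sfp (15 nM) modified BHQ-2-YbbR (12.5 uM) using rhodamine-CoA (5 uM). Two reads 30 minutes apart at 525/598 nm yielded each well's rate.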
# BAZ2B inh: BAZ2B (human) inhibition. actives 4.4% (n = 360,000). Potency, µM (series often up to 114 µM), usual class: inhibitors. AlphaScreen BAZ2B-H3K14Ac peptide displacement. Q9UIF8. AID 504333; further: nearly all actives have a fitted effect of over 60% in size
#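 AlphaScreen displacement: compounds (up to 110uM) incubated 30 min at room temperature with a preformed 50 nM BAZ2B/50 nM biotinylated H3K14Ac peptide complex in PBS pH 7.4 with Tween-20. Donor and acceptor beads at 10 ug/mL final added, 20 min light-protected before reading.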
# HP1b binding inh: HP1-beta chromodomain-methylated histone interaction inhibition; P83916; AlphaScreen HP1-beta / biotin-H3K9me3 peptide binding; Potency, µM (highest dose often 114 µM), usual class: inhibitors; actives 0.56% (n = 390,000); further: nearly all actives have a fitted effect of over 70% in size
#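 Compound inhibition of the preformed complex between 50 nM HP1-beta and 50 nM biotinylated H3K9me3 peptide was read by AlphaScreen. Buffer was PBS pH 7.4 with 0.01% Tween-20. Incubations ran 30 min at room temperature, with 10 ug/mL donor/acceptor beads.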
# A number is an active result; i = inactive; ? = inconclusive; nt = no result given; [ ] = another dose, or the depositor's remark. The call rests on the fitted dose curve; in most records, active means well fitted curve in the direction sought with a large enough effect; inconclusive means small, poorly fitted or top-dose-only effect, or another doubt; inactive means no such curve, though single readings can be large; an effect the other way counts as inactive or inconclusive.
SMILES,G9a block,JMJD2A Tudor,Sfp inh,BAZ2B inh,HP1b binding inh
O=C1c2oc3ccccc3c(=O)c2C(c2cccnc2)N1Cc1ccco1 (stereo not given),25.1µM,i,i,i,i
Cc1occc(=O)c1OC(=O)Nc1ccccc1,?,20µM,i,?,i
O=C(NCCCN1CCCC1)c1ccc2c(Cl)c3c(nc2c1)CCCC3,?,i,79µM,i,i
O=C(CSc1ccc2nnc(-c3ccccc3)n2n1)NCc1ccc2c(c1)OCO2,i,i,i,i,i
Cc1ccccc1CN1CCCC(C(=O)N2CCCCC2)C1 (stereo not given),25.1µM,22.4µM,i,79.4µM,?
C1CCN2C[C@@H]3C[C@@H](CN4CCCC[C@H]34)[C@H]2C1,i[21.5 µM],nt,i,nt,nt
Cc1cc(/C=N/NC(=O)c2ccc(O)cc2)c(C)n1C1CC1,i,i[11.4 µM],i,?,i
O=C(CCn1nnc2ccccc21)N1CCC(O)(c2cccc(F)c2)CC1,i,50µM,i,i,i
COc1ccc(C2(C)NC(=O)N(CC(=O)Nc3c(C)n(C)n(-c4ccccc4)c3=O)C2=O)cc1 (stereo not given),56µM,i,nt,i,i
O=C(NC1CCCCC1)C(c1cccs1)N(CCCN1CCOCC1)C(=O)c1ccc(-c2ccccc2)[nH]1 (stereo not given),nt,?,?,50.1µM,?
O=C(O)CCCC(=O)N1CCC(C(O)(c2ccccc2)c2ccccc2)CC1,nt,i,i,i,i
NC[C@H](O)c1ccc(O)c(O)c1,9.5µM,7.9µM,?,?,i
Cc1cc(Cl)ccc1NNC(=O)c1c(C)noc1C,2.8µM,79µM,i,i,i
CC(C)(C)c1ccc(C2=NC(=O)C(CC(=O)O)S2)cc1 (stereo not given),50µM,i,50µM,?,i
O=C1C=C(NCc2ccc(Cl)cc2)CC(c2ccco2)C1 (stereo not given),i,?,i,50µM,?
Cc1ccc(-n2c(-c3cc(-c4ccco4)[nH]n3)n[nH]c2=S)c(Br)c1,5.62µM,i,50.1µM,?,i
Cc1nn(-c2ccccc2)c(C)c1/C=N/N1CCN(c2ccccn2)CC1,?,?,79µM,45µM,?
Oc1c(Cl)cc(Cl)cc1Sc1cc(Cl)cc(Cl)c1O,?,nt,i,50µM,nt
CCOC(=O)c1c(N/N=C/c2cccnc2)n[nH]c1C,71µM,i,i,i,i
Cc1ccc(C2=NN(CCC(=O)NC3CCCC3)C(=O)CC2)cc1,i,i,i,i,i
COCC(=O)N(Cc1cc2ccccc2[nH]c1=O)c1ccc(OC)cc1,i,i,i,i,i
CC1(C)C(/C=C/C=C/C=C/C=C2\N(CCCCS(=O)(=O)O)c3ccc4ccccc4c3C2(C)C)=[N+](CCCCS(=O)(=O)[O-])c2ccc3ccccc3c21,?,6.3µM,50µM,nt,?
Cc1ccc(C2CCN(C(=O)Nc3ccc(C)c(C)c3)C2)cc1 (stereo not given),i,i,nt,i,i
Cc1cc(C)c2c(NC(=O)CCl)nn(C)c2n1,i,i,i,i,i
C#CCOCCOCCOCCNc1nc(N2CCN(C(=O)[C@H](CC(N)=O)n3cc([C@@H](N)C(C)C)nn3)CC2)nc(N2CCN(C(=O)[C@H](CC(N)=O)n3cc([C@@H](N)C(C)C)nn3)CC2)n1,nt,25µM,nt,nt,i
SMILES,G9a block,JMJD2A Tudor,Sfp inh,BAZ2B inh,HP1b binding inh
CC(=O)NC(CC(=O)Nc1cccc(S(=O)(=O)N2CCCCC2)c1)c1ccccc1 (stereo not given),50µM,i,i,i,i
Cc1ccc(Cn2c(=O)n(Cc3ccc(Cl)cc3)c(=O)c3cccnc32)cc1,i,i,nt,i,i
Cc1cccc(C(=O)OCC(=O)N2CC(C)OC(C)C2)c1C (stereo not given),i,i,i,i,i
C/C(=N\N=C(/N)SC1CC(=O)N(c2ccc(Cl)cc2)C1=O)c1cccs1 (stereo not given),40µM,?,i,?,i
COc1ccc(N2CCN(C(=O)c3ccccc3NC(=O)c3ccccc3)CC2)cc1,45µM,i,i,i,i
CC(C)C1Oc2ccccc2N(CC(=O)N(C)C2CCCCC2)C1=O (stereo not given),i,i,i,i,i
CC(C)c1nc(-c2ccccc2)c(-c2ccccc2)[nH]1,i,i,?,i,i
CC(=O)Nc1cccc(OC(=O)c2ccoc2C)c1,i[12.7 µM],?,i,i,i
COc1ccc(OC)c(S(=O)(=O)Nc2ccc(O)c(Sc3ncn[nH]3)c2)c1,7.9µM,?,35µM,?,i
CCN=c1scc(C)n1/N=C/c1cc(Br)c(O)c(OC)c1,10µM,79.4µM,i,12.6µM,?
CNc1nc(-c2ccccn2)nnc1-c1ccccc1,i[12.7 µM],5.6µM,63µM,0.89µM,i
Cc1cccc(NNC(=S)Nc2c(C)cccc2C)c1,45µM,14µM,i,14µM,i
Clc1ccc(CN2CCc3c([nH]c4ccccc34)C2)cc1Cl,28µM,16µM,?,32µM,?
CCN(CC)CCNc1c2c(c(C#N)c3nc4ccccc4n13)CCCC2,i,i,i,i,i
COc1cccc(C2C(C(=O)c3ccco3)=C(O)C(=O)N2CCCN2CCOCC2)c1OC (stereo not given),nt,i,nt,nt,i
COc1ccc(C2=N[C@H](c3ccccc3)CO2)cc1,i,nt,?,nt,nt
Cc1ccc(N2CCN(C(=O)c3nn(C)c4c3CS(=O)(=O)c3ccccc3-4)CC2C)cc1 (stereo not given),?,i,i,?,i
Cc1cc(C)cc(NC(=O)c2ccc3c(c2)CCN3S(C)(=O)=O)c1,i,i,i,i,i
CC1(C)COCN1C(=O)c1ccc(C#N)cc1,i,i,i,i,i
C#CCOCCOCCOCCNc1nc(N2CCOCC2)nc(N2CCN(C(=O)Cn3cc(CC(C)O)nn3)CC2)n1 (stereo not given),79µM,i,i,i,i
O=C(NCCn1cc(SCc2ccccc2)c2ccccc21)c1cccs1,i,i,nt,?,i
COc1ccc(NC(=O)Cc2cccs2)c(OC)c1,i,i,i,i,i
Cc1cc(C)cc(NC(=O)Cn2cc(C(=O)c3ccccc3)c(=O)c3ccc(C)nc32)c1,i,i,nt,i,i
COc1ccc(C2c3c(oc4ccccc4c3=O)C(=O)N2CCCN2CCOCC2)cc1 (stereo not given),nt,i,nt,nt,i
CC(C)c1ccc(S(=O)(=O)N2CCN(C(=O)c3cccc(S(=O)(=O)N4CCOCC4)c3)CC2)cc1,nt,i,nt,nt,i
SMILES,G9a block,JMJD2A Tudor,Sfp inh,BAZ2B inh,HP1b binding inh
COC(=O)c1c(NC(=S)NNC(=O)c2ccc(Cl)s2)sc(C(=O)N(C)C)c1C,28µM,i,i,i,i
O=C(/C=C/c1ccco1)N1CCN(S(=O)(=O)c2ccc(F)c(F)c2F)CC1,?,i,40µM,i,i
CC1CCc2[nH]c3ccc(C(=O)N(C)CC(=O)Nc4ccc(F)cc4)cc3c2C1 (stereo not given),?,?,i,?,?
COC(=O)c1c(NC(=O)C(C)Oc2ccc(Cl)cc2Cl)sc2c1CCCC2 (stereo not given),3.55µM,i,nt,i,i
O=C(c1cccc(S(=O)(=O)N2CCOCC2)c1)N1CCN(Cc2ccc3c(c2)OCO3)CC1,40µM,i,i,i,i
Cc1[nH]c2ccccc2c1C(c1ccncc1)N1CCN(c2ccccc2F)CC1 (stereo not given),11µM,?,i,?,i
